Laboratory results published in the supplement of paper PMC10127200.
Structures can show the parent of a compound that is named as a salt.

Columns and labels:
Test in all cases: Euclidean distance of Cell Painting phenotypic profile (signed KS, 77 features) to DMSO centroid (dimensionless distance); 5 or 10 uM (library dependent); higher = stronger phenotypic change vs DMSO (phenoactivity)
Details in all cases: 48 h
786-O = system: 786-O
Summary of the method: (§1)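 Library compounds were applied at 10 or 5 uM, depending on the library, with 0.1% DMSO final, for 48 h to five cancer lines and a healthy fibroblast line. After staining, cells were imaged confocally at 20X across 9 fields per well, and Harmony extracted 77 features, each scored as a signed Kolmogorov-Smirnov statistic against vehicle wells on the same plate. Phenoactivity is the Euclidean distance between each profile and the median vehicle profile, with profiles first plate-position corrected, correlation-weighted and averaged over replicates at the top dose.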

A549 = system: A549
Summary of the method: as §1

FB = system: FB
Summary of the method: as §1

HEPG2 = system: HEPG2
Summary of the method: as §1

OVCAR4 = system: OVCAR4
Summary of the method: as §1

Row | SMILES | Euclidean distance (786-O) | Euclidean distance (A549) | Euclidean distance (FB) | Euclidean distance (HEPG2) | Euclidean distance (OVCAR4)
1 | CCC(NC(C)C)C(O)c1ccc(O)c(O)c1 (stereo not given) [Isoetharine Mesylate] | 0.478 | 0.789 | 1.18 | 0.832 | 1.01
2 | NC(=O)c1ncn([C@@H]2O[C@H](CO)[C@@H](O)[C@H]2O)c1O [Mizoribine] | 1.26 | 0.927 | 0.917 | 0.657 | 0.855
3 | COC(=O)C1=C(C#N)NC(C)=C(C(=O)OC(C)C)C1c1cccc([N+](=O)[O-])c1 (stereo not given) [Nilvadipine] | 1.2 | 0.818 | 1.19 | 0.907 | 1.34
4 | COc1c(O)cc2c(c1O)[C@@H]1O[C@H](CO)[C@@H](O)[C@H](O)[C@H]1OC2=O [Bergenin] | 1.22 | 0.742 | 0.906 | 0.765 | 2.16
5 | CC1=C(C(=O)O)N2C(=O)[C@@H](NC(=O)[C@H](N)c3ccccc3)[C@H]2SC1 [Cephalexin] | 1.16 | 1.01 | 1.05 | 0.939 | 1.1
6 | CN(C)CCOC(c1ccccc1)c1ccccc1 [Diphenhydramine HCl] | 0.916 | 0.411 | 0.777 | 0.793 | 0.518
7 | CN1CC[C@@H](NC(=O)Nc2ccc(C#N)cc2)C[C@@H]1c1nc2ccccc2[nH]1 | 2.28 | 1.79 | 3.81 | 1.1 | 1.73
8 | COCCCOc1cc(C[C@@H](C[C@H](N)[C@@H](O)C[C@H](C(=O)NCC(C)(C)C(N)=O)C(C)C)C(C)C)ccc1OC [Aliskiren Hemifumarate] | 0.778 | 0.371 | 0.622 | 0.506 | 0.752
9 | Cc1c(OCC(F)(F)F)ccnc1C[S+]([O-])c1nc2ccccc2[nH]1 (stereo not given) [Lansoprazole] | 1.16 | 2.3 | 0.815 | 1.08 | 0.948
10 | CO[C@@]12[C@H](COC(N)=O)C3=C(C(=O)C(C)=C(N)C3=O)N1C[C@@H]1N[C@@H]12 [Mitomycin C] | 3.14 | 3.37 | 3.89 | 3.46 | 3.61
11 | CC(C)C[C@H](NC(=O)[C@@H](O)[C@H](N)Cc1ccccc1)C(=O)O [Bestatin] | 1.08 | 0.773 | 1.11 | 0.637 | 1.09
12 | C=C1CC[C@@H]2[C@](C)(CO)[C@H](O)CC[C@@]2(C)[C@@H]1C/C=C1/C(=O)OC[C@H]1O [Andrographolide] | 2.41 | 1.6 | 1.96 | 1.62 | 1.67
13 | CC(C)(Cc1ccc2ccccc2c1)NC[C@@H](O)COc1cccc(Cl)c1C#N | 1.35 | 1.64 | 1.06 | 1.77 | 1.45
14 | CCC(C)(Oc1ccc(C2(c3ccc(OC(C)(CC)C(=O)O)cc3)CCCCC2)cc1)C(=O)O (stereo not given) [Clinofibrate] | 1.38 | 0.971 | 0.938 | 0.433 | 1.33
15 | Nc1ccc2cc3ccc(N)cc3nc2c1 [Proflavine Hemisulfate] | 4.95 | 4.91 | 5.65 | 5.57 | 5.46
16 | c1ccc(C2CN3CCSC3=N2)cc1 (stereo not given) [Tetramisole HCl] | 1.45 | 0.708 | 1.19 | 1.31 | 1.25
17 | CC(C)C(=O)Nc1ccc([N+](=O)[O-])c(C(F)(F)F)c1 [Flutamide] | 0.873 | 0.771 | 1.09 | 0.723 | 1.99
18 | Cc1c(C)c2c(c(C)c1O)CCC(C)(COc1ccc(CC3SC(=O)NC3=O)cc1)O2 (stereo not given) [Troglitazone (CS-045)] | 1.4 | 1.51 | 0.893 | 0.876 | 1.2
19 | C[C@@H]1CCC[C@H](C)N1NC(=O)c1ccc(Cl)c(S(N)(=O)=O)c1 [Clopamide] | 1.15 | 1.14 | 0.969 | 0.528 | 1.14
20 | Cc1cc2c(s1)Nc1ccccc1N=C2N1CCN(C)CC1 [Olanzapine] | 1.03 | 1.01 | 1.48 | 0.621 | 1.61
21 | O=C(CCCN1CCC(O)(c2ccc(Cl)cc2)CC1)c1ccc(F)cc1 [Haloperidol] | 1.27 | 0.777 | 1.09 | 1.04 | 1.95
22 | CCc1nc(N)nc(N)c1-c1ccc(Cl)cc1 [Pyrimethamine] | 1.19 | 3.4 | 0.96 | 1.83 | 2.25
23 | CCN(CC)CCOc1ccc(C(=C(Cl)c2ccccc2)c2ccccc2)cc1 [Clomifene citrate] | 4.89 | 3.99 | 3.36 | 4.07 | 3.4
24 | COC(=O)C[C@](O)(CCCC(C)(C)O)C(=O)O[C@@H]1C(OC)=C[C@]23CCCN2CCc2cc4c(cc2[C@H]13)OCO4 [Homoharringtonine] | 3.57 | 3.34 | 4.13 | 3.18 | 3.7
25 | Cc1cc(Nc2cc(N)ncn2)c(=O)n2c1C(=O)NC21CCCCC1 | 0.779 | 0.866 | 1.08 | 0.427 | 1.18
26 | CN(C)C(=N)NC(=N)N [Metformin HCl] | 1.61 | 0.837 | 1.26 | 0.474 | 1.78

Row | SMILES | Euclidean distance (786-O) | Euclidean distance (A549) | Euclidean distance (FB) | Euclidean distance (HEPG2) | Euclidean distance (OVCAR4)
27 | Cc1ccc(C(=O)Nc2ccc(CN3CCN(C)CC3)c(C(F)(F)F)c2)cc1C#Cc1cnc2[nH]ncc2c1 [GZD824 Dimesylate] | 4.23 | 4.68 | 5.04 | 5.49 | 4.87
28 | CNCCCC1c2ccccc2C=Cc2ccccc21 [Protriptyline hydrochloride] | 1.15 | 0.784 | 1.82 | 1.74 | 0.952
29 | Cc1cccn2c(=O)c(-c3nnn[nH]3)cnc12 [Pemirolast potassium] | 1.31 | 0.747 | 0.893 | 0.682 | 1.05
30 | COc1ccc(-n2nc(C(N)=O)c3c2C(=O)N(c2ccc(N4CCCCC4=O)cc2)CC3)cc1 [Apixaban] | 2.4 | 2.33 | 3.79 | 1.17 | 2.13
31 | C[C@@H]1C[C@H]2[C@@H]3CCC4=CC(=O)C=C[C@]4(C)[C@@]3(F)[C@@H](O)C[C@]2(C)[C@H]1C(=O)CO [Desoximetasone] | 1.28 | 2.05 | 1.89 | 0.967 | 2.03
32 | C=C(NC(=O)C(=C)NC(=O)c1csc(C2=N[C@@H]3c4csc(n4)[C@H]4NC(=O)c5csc(n5)[C@H]([C@](C)(O)[C@@H](C)O)NC(=O)[C@H]5CSC(=N5)/C(=C/C)NC(=O)[C@H]([C@@H](C)O)NC(=O)c5csc(n5)[C@]3(CC2)NC(=O)[C@H](C)NC(=O)C(=C)NC(=O)[C@H](C)NC(=O)[C@H]([C@@H](C)CC)N[C@@H]2C=Cc3c([C@H](C)O)cc(nc3[C@H]2O)C(=O)O[C@@H]4C)n1)C(N)=O [Thiostrepton] | 4.46 | 2.6 | 4.95 | 4.36 | 2.62
33 | CC(C(=O)O)c1ccc(-c2ccccc2)c(F)c1 (stereo not given) [Flurbiprofen] | 0.962 | 0.696 | 1.21 | 0.393 | 1.27
34 | O=C1c2ccccc2C(=O)C1c1ccccc1 [Phenindione] | 0.966 | 1.04 | 1.16 | 0.74 | 1.1
35 | Nc1nc(N)c2nc(-c3ccccc3)c(N)nc2n1 [Triamterene] | 1.01 | 2.17 | 1.13 | 1.45 | 1.29
36 | COCCOC(=O)C1=C(C)NC(C)=C(C(=O)OC/C=C/c2ccccc2)C1c1cccc([N+](=O)[O-])c1 (stereo not given) [Cilnidipine] | 2.22 | 1.04 | 1.29 | 1.61 | 1.46
37 | CCCCCCCCCC(=O)N[C@@H](Cc1c[nH]c2ccccc12)C(=O)N[C@H](CC(N)=O)C(=O)N[C@@H](CC(=O)O)C(=O)N[C@@H]1C(=O)NCC(=O)N[C@@H](CCCN)C(=O)N[C@@H](CC(=O)O)C(=O)N[C@H](C)C(=O)N[C@@H](CC(=O)O)C(=O)NCC(=O)N[C@H](CO)C(=O)N[C@@H]([C@H](C)CC(=O)O)C(=O)N[C@@H](CC(=O)c2ccccc2N)C(=O)O[C@@H]1C [Daptomycin] | 1.06 | 0.544 | 0.795 | 0.461 | 1.14
38 | CC(=O)[C@H]1CC[C@H]2[C@@H]3CCC4=CC(=O)CC[C@]4(C)[C@H]3CC[C@]12C [Progesterone] | 0.734 | 0.774 | 0.883 | 0.863 | 0.832
39 | Cc1nnc(C(=O)NC(C)(C)c2nc(C(=O)NCc3ccc(F)cc3)c(O)c(=O)n2C)o1 [Raltegravir (MK-0518)] | 1.17 | 0.695 | 1.11 | 0.537 | 1.35
40 | S=C(N/N=C1/CCCc2cccnc21)N1CCN(c2ccccn2)CC1 | 3.03 | 3.6 | 3.2 | 2.23 | 1.11
41 | CC(C)Oc1ccc(-c2nn([C@@H](C)c3oc4ccc(F)cc4c(=O)c3-c3cccc(F)c3)c3ncnc(N)c23)cc1F [umbralisib (TGR-1202)] | 1.11 | 1.14 | 1.9 | 1.81 | 0.974
42 | COC(=O)/C=C/C(=O)OC [Dimethyl Fumarate] | 1.01 | 1.07 | 0.598 | 1 | 1.15
43 | COc1ccc2cc1Oc1ccc(cc1)C[C@H]1c3cc(c(OC)cc3CCN1C)Oc1c(OC)c(OC)cc3c1[C@H](C2)N(C)CC3 [Tetrandrine] | 4.3 | 4.1 | 2.97 | 1.84 | 2.11
44 | CCN(CC)C(=O)c1cccnc1 [Nikethamide] | 1.44 | 1.13 | 1.17 | 0.66 | 1.38
45 | CCOC(=O)N[C@@H]1CC[C@@H]2[C@@H](C1)C[C@H]1C(=O)O[C@H](C)[C@H]1[C@H]2/C=C/c1ccc(-c2cccc(F)c2)cn1 [Vorapaxar] | 1.81 | 1.29 | 2.37 | 1.49 | 1.31
46 | COC(=O)CCc1ccc(OCC(O)CNC(C)C)cc1 (stereo not given) [Esmolol HCl] | 0.978 | 0.415 | 0.525 | 0.386 | 1.12
47 | COc1ccc2cc3[n+](cc2c1OC)CCc1cc2c(cc1-3)OCO2 [Berberine chloride] | 1.19 | 1.36 | 2.07 | 1.41 | 1.31
48 | CC(=O)c1cc2c(o1)C(=O)c1ccccc1C2=O [Napabucasin] | 2.96 | 3.97 | 3.91 | 3.62 | 5.51
49 | NS(=O)(=O)c1cc2c(cc1Cl)NC(C(Cl)Cl)NS2(=O)=O (stereo not given) [Trichlormethiazide] | 1.14 | 0.794 | 0.859 | 0.531 | 0.98
50 | COc1ccc2c(c1)c(CC(=O)OCC(=O)O)c(C)n2C(=O)c1ccc(Cl)cc1 [Acemetacin] | 0.932 | 0.994 | 1.09 | 0.526 | 1.57
51 | CC1(C)C[C@@H]1C(=O)N/C(=C\CCCCSC[C@H](N)C(=O)O)C(=O)O [Cilastatin] | 0.899 | 0.574 | 1.49 | 0.578 | 0.796
